The source of these data is PubChem BioAssay (NCATS).

SMILES strings stand for the structures. Records with an inconclusive call do not appear. Where a call stands in place of a potency, no number is given. Activity calls are given as the source filed them. Calls follow the shape of the dose curve; as a rule, active = well fitted inhibition curve with a large enough effect; inconclusive = small, poorly fitted or top-dose-only effect; inactive = flat fitted curve, though single readings scatter.

The target of the test is Ubiquitin carboxyl-terminal hydrolase 1 (Homo sapiens) (UniProt O94782). Nature of the test: Inhibitors of USP1/UAF1: Pilot qHTS (AID 504865).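 Also: rhodamine fluorescence freed from ubiquitin-rhodamine substrate followed over time; top concentration of the series differs between compounds; nearly all actives have a fitted effect of over 35% in size.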 Particulars: purified USP1/UAF1, Ub-rhodamine cleavage fluorescence; series mostly up to 114 µM. In short, it runs like this: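 USP1/UAF1 complex (1nM) preincubated with compound 15 min at room temperature, then Ub-Rho substrate (150nM final) added. Fluorescence read kinetically at 480/540 nm, 6 reads every 60 seconds. Buffer: 50mM HEPES pH 7.8, 0.5mM EDTA, 0.1 mg/ml BSA, 1mM TCEP, 0.01% Tween-20.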
Ubiquitin carboxyl-terminal hydrolase 1 (Homo sapiens), sequence (O94782 whole entry, looked up): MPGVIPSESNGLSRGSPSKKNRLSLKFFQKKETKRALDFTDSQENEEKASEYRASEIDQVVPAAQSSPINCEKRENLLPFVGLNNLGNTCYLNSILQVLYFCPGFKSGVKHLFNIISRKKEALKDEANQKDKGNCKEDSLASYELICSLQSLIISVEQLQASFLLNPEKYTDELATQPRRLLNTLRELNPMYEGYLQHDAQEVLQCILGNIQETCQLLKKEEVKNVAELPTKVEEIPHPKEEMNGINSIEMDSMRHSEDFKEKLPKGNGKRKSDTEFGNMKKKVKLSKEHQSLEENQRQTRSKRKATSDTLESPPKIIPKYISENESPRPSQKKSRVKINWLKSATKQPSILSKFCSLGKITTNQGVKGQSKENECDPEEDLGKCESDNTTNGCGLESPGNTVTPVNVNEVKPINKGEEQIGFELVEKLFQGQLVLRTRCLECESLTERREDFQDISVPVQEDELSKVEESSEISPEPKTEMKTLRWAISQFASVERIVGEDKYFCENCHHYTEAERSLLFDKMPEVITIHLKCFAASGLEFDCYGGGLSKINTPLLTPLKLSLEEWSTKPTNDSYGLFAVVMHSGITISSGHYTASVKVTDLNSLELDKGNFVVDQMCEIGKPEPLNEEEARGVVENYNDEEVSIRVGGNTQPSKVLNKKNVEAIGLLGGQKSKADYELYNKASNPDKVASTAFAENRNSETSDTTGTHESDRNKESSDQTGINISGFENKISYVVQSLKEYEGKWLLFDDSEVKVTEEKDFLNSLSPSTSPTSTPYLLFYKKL
On the technique in general: Quantitative high-throughput screening tests each substance at several concentrations.
`CC(C)Cn1cnc2c(N)nc3ccccc3c21`: the Potency entry was “inactive”. Consider `O=S(=O)(O)CCS`, for which the Potency entry is “inactive”. The result for `CC(C)(C#N)c1cc(Cn2cncn2)cc(C(C)(C)C#N)c1` reads “inactive”. With `COc1c(N2CCNC(C)C2)c(F)cc2c(=O)c(C(=O)O)cn(C3CC3)c12` (stereo not given), the Potency result was “inactive”.

For the molecule `OC(Cn1cncn1)(Cn1cncn1)c1ccc(F)cc1F`, the Potency entry is “inactive”. For the molecule `O=C(O)c1cc(=O)[nH]c(=O)[nH]1`, the Potency result was “inactive”. As to `Nc1nc(=S)c2[nH]cnc2[nH]1`, the Potency entry was “inactive”. Regarding `CC(N)C12CC3CC(CC(C3)C1)C2` (stereo not given), the Potency result is “inactive”.

Consider `NNC(=O)c1ccncc1`, for which the Potency result was “inactive”. As for `CNCC[C@H](Oc1cccc2ccccc12)c1cccs1`, the Potency result is “inactive”.

Turning to `CCOc1cc(N)c(Cl)cc1C(=O)NCC1CN(Cc2ccc(F)cc2)CCO1` (stereo not given), the Potency result was “inactive”. On to `CN(Cc1cc(Br)cc(Br)c1N)C1CCCCC1`, for which the Potency entry is “inactive”. On to `Oc1c(Cl)cc(Cl)c2cccnc12`, for which the Potency result is “inactive”. On to `O=P(O)(O)C(O)(Cc1cccnc1)P(=O)(O)O`, for which the Potency entry is “inactive”. On to `NC(N)=NC(N)=NCCc1ccccc1`, for which the Potency entry is “inactive”.

`CCCCOc1ccc(CC(=O)NO)cc1`: the Potency entry was “inactive”. Regarding `C#CCN[C@@H]1CCc2ccccc21`, the Potency entry was “inactive”.

As to `CCc1cc(C(N)=S)ccn1`, the Potency result was “inactive”.

`N=C(N)c1ccc(OCCCCCOc2ccc(C(=N)N)cc2)cc1`: the Potency entry was “inactive”. With `COc1ncnc(NS(=O)(=O)c2ccc(N)cc2)c1OC`, the Potency result was “inactive”. Consider `CNC1CCCN(c2c(F)cc3c(=O)c(C(=O)O)cn(C4CC4)c3c2OC)C1` (stereo not given), for which the Potency result was “inactive”. For `N[C@@H](C(=O)N[C@@H]1C(=O)N2C(C(=O)O)=C(Cl)CS[C@H]12)c1ccccc1`, the Potency result was “inactive”. The value for `CCCCCCNC(=O)n1cc(F)c(=O)[nH]c1=O` was “inactive”; that for `CN1CCN(c2c(F)cc3c(=O)c(C(=O)O)cn4c3c2OCN4C)CC1` was “inactive”.

As for `COc1ccc2c(c1)c(CC(=O)OCC(=O)O)c(C)n2C(=O)c1ccc(Cl)cc1`, the Potency result was “inactive”. As for `CCN(C)C(=O)Oc1cccc([C@H](C)N(C)C)c1`, the Potency result is “inactive”. `CCCc1nc(C)c2c(=O)[nH]c(-c3cc(S(=O)(=O)N4CCN(CC)CC4)ccc3OCC)nn12`: the Potency result is “inactive”. With `COc1cc(NS(=O)(=O)c2ccc(N)cc2)nc(OC)n1`, the Potency entry was “inactive”. `Cn1nnc2c(C(N)=O)ncn2c1=O`: the Potency entry was “inactive”.

Turning to `O=c1cc(O)c(Cl)c[nH]1`, the Potency entry is “inactive”.
